This is part of a sample that, as a whole, favours compounds with a hit. Of some 83,000 tested, about 20% had one in any assay.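 Growth was measured after 48 h exposure to one concentration of compound in 96-well plates. Values under 10 count as active.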 A number with no mark means an inactive call. Active and inactive are the calls of the source.
Experiments:
Test in all cases: NCI-60 one-dose screen, 48 h (100 = growth as untreated, 0 = no growth, -100 = all killed)
Details in all cases: 10 µM unless noted
DU-145 prostate = tested on: DU-145 prostate
K-562 leukemia = tested on: K-562 leukemia
MALME-3M melanoma = tested on: MALME-3M melanoma
MDA-MB-231 breast = tested on: MDA-MB-231 breast
SF-268 CNS = tested on: SF-268 CNS
SF-295 CNS = tested on: SF-295 CNS
SF-539 CNS = tested on: SF-539 CNS
UACC-257 melanoma = tested on: UACC-257 melanoma
M14 melanoma = tested on: M14 melanoma
HCT-15 colon = tested on: HCT-15 colon
HT29 colon = tested on: HT29 colon
SNB-75 CNS = tested on: SNB-75 CNS
SNB-19 CNS = tested on: SNB-19 CNS
U251 CNS = tested on: U251 CNS
PC-3 prostate = tested on: PC-3 prostate
UACC-62 melanoma = tested on: UACC-62 melanoma
LOX IMVI melanoma = tested on: LOX IMVI melanoma
SK-MEL-28 melanoma = tested on: SK-MEL-28 melanoma
SK-MEL-5 melanoma = tested on: SK-MEL-5 melanoma

SMILES | growth (DU-145 prostate) | growth (K-562 leukemia) | growth (MALME-3M melanoma) | growth (MDA-MB-231 breast) | growth (SF-268 CNS) | growth (SF-295 CNS) | growth (SF-539 CNS) | growth (UACC-257 melanoma) | growth (M14 melanoma) | growth (HCT-15 colon) | growth (HT29 colon) | growth (SNB-75 CNS) | growth (SNB-19 CNS) | growth (U251 CNS) [%] | growth (PC-3 prostate) | growth (UACC-62 melanoma) | growth (LOX IMVI melanoma) | growth (SK-MEL-28 melanoma) | growth (SK-MEL-5 melanoma)
Brc1ccc(C2CC(c3cccc(Nc4ccncc4)c3)=NN2c2ccccc2)cc1 (stereo not given) | 88.7% | 4.05% (active) | 66.7% | 84.4% | 103% | 89% | 84.4% | 84% | 101% | 13.5% | 4.59% (active) | 79.6% | 94.3% | 32.1 | 52.4% | 98.6% | 53.4% | 73.3% | 
COc1ccc(NC(=O)c2sc3nc(C)c(C(=O)CCc4cccc(OC)c4)cc3c2N)cc1 | 71.7% | 20% | 62.5% | 85.8% | 80.2% | 15.7% | 72% | 89% | 70.1% | 46.7% | 67.4% | 65.7% | 73.5% | 78.3 | 79.5% | 63.7% | 75.4% | 83% | 
Cc1ccccc1-c1cc(Cc2ccc(F)cc2)c(=O)[nH]n1 | 130% | 84.8% | 88% | 109% | 94.6% | 123% | 94.2% | 137% | 118% | 110% | 117% | 101% | 88.2% | 106 | 116% |  | 98.9% | 118% | 98.3%
COc1cc(NCC(O)CN(CC(C)C)CC(C)C)c2nc(C)ccc2c1 (stereo not given) | 97.9% | 78.4% | 119% | 55.9% | 78.9% | 100% | 108% | 54.1% | 88.6% | 84.8% | 80.2% | 97.9% | 96% | 91.3 | 75.3% | 88.9% | 90.1% | 100% | 
CC(C)(C)CC(C)(C)Nc1c(-c2ccc3c(c2)OCO3)nc2cnccn12 | 101% | 72% | 111% | 83.9% | 84.1% | 86.2% | 91.5% | 101% | 45.9% | 84.1% | 80% | 67.5% | 90.9% | 95.6 | 67% | 66% | 94% | 94.3% | 
Cn1c(COC(=O)NCCc2ccccn2)nc2c(N3CCOCC3)nc(Cl)nc21 | 8% (active) | 2.75% (active) | -71.2% (active) | -64.5% (active) | 46% | 71.7% | -19.8% (active) | 18.1% | -59.2% (active) | -42.2% (active) | 0.156% (active) | 14.5% | 60.6% |  | 18.4% | 11.1% | -83.7% (active) | -90.8% (active) | 3.6% (active)
CC1(C)CN(c2cnc(C(=O)Nc3cc(F)cc4cccnc34)cn2)CCN1 | 101% | 36.3% | 47.5% | 58% | 74.6% | 97.8% | 83.7% | 93.5% | 70.8% | 59.3% | 47.1% | 72.9% | 93.1% | 89.5 | 44.8% | 106% | 69.7% | 80.2% | 
COc1ccc(-c2nc(N/N=C/c3cccc(O)c3)nc(N3CCOCC3)c2C#N)cc1 | 56% | 58.3% | 65.9% | 74.9% | 78.8% | 69.7% | 54.5% | 57.9% | 57.5% | 46.9% | 72.6% | 23.6% | 85.9% | 58.9 | 56.5% | 90.1% | 79.6% | 33.9% | 
Cc1[nH]n(C(=O)c2ccncc2)c(=O)c1N=Nc1ccc(F)c(Cl)c1 | 139% | 21.4% | 104% | 100% | 94.2% | 91.1% | 97% | 11.7% | 99.8% | 111% | 109% | 92.4% | 99.1% | 112 | 116% | 106% | 111% | 107% | 
C=Cc1cc[n+](CCCCCCCCCCCC)cc1 | 105% | 93.8% | 111% | 99.9% | 99.7% | 106% | 104% | 111% | 102% | 110% | 99.2% | 97.4% | 103% | 109 | 110% | 105% | 99.7% | 111% | 
COc1ccc(NC(=O)c2sc3nc(C)c(C(=O)c4ccc(OC)cc4)cc3c2N)cc1 | 65.4% | 23.3% | 37.9% | 60.2% | 61.8% | 44.3% | 51% | 55.8% | 32.8% | 35.8% | 7.92% (active) | 21.2% | 65.2% | 39.7 | 56.4% |  | 54.2% | 64.9% | 35.1%
Cn1c(=O)c2[nH]c(CCCc3nc4c([nH]3)c(=O)n(C)c(=O)n4C)nc2n(C)c1=O | 118% | 105% | 108% | 113% | 104% | 111% | 98.9% | 114% | 111% | 115% | 109% | 105% | 101% |  | 94% | 96.8% | 105% | 131% | 103%
Cc1c2c(cc[n+]1Cc1ccccc1)c1ccc(OCc3ccccc3)cc1n2Cc1ccccc1 | -33.6% (active) | -25% (active) | -73.6% (active) | -85.1% (active) | -90.4% (active) | -69.2% (active) | -5.52% (active) | -0.651% (active) | -87.9% (active) | 39.2% | -48.7% (active) | -18% (active) | -13.3% (active) |  | -44.8% (active) | -87.1% (active) | -93.2% (active) | -56.5% (active) | -99.4% (active)
CN(C)Cc1c(-c2ccccc2)[nH]c2ccccc12 | 113% | 107% | 128% | 102% | 92.1% | 92.7% | 106% | 99.3% | 82.6% | 93.6% | 89.1% | 93.6% | 99% | 106 | 94.9% | 102% | 97.4% | 97.2% | 
COc1ccc(C(=O)c2cc3c(N)c(C(=O)Nc4cccc5ccccc45)sc3nc2C)cc1 | 9.48% (active) | 7.36% (active) | 55% | 15.7% | 29.1% | 19.7% | -9.85% (active) | 55.8% | 11.6% | 18.9% | -68.5% (active) | -11.3% (active) | 30.4% | 10.5 | 24.5% |  | 23.7% | 59.3% | 
O=C(Nc1ccc(Cl)cc1)Nc1ccc(Cl)c(Cl)c1 | 10.7% | 4.12% (active) | -1.33% (active) | 37.6% | 36.1% | -50.7% (active) | -19.2% (active) | 43% | 22.8% | 3.42% (active) | 28.6% | 51.7% | 15.9% |  | 9.37% (active) | 5.98% (active) | 7.43% (active) | 35.4% | 24.1%
CCCc1cc2c(cc1Br)OCO2 | 111% | 121% | 117% | 113% | 106% | 96.5% | 98.8% | 91.5% | 88.5% | 101% | 100% | 99.9% | 106% | 100 | 85.7% |  | 95.2% | 105% | 99.6%
